The record followed here is PubChem BioAssay (NCI).

About 83,000 compounds went through this panel and 20% of them were active in at least one assay; those are over-represented in the sample as a whole.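 In brief: 96-well plates, 48 h treatment, single concentration, percent growth endpoint.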 Unmarked numbers belong to inactive results. Calls of active or inactive are those of the source. The calls were made as follows: active = growth percent below 10; inactive = the rest.

In the first test the test system is HCT-15 colon. Nature of the test: NCI-60 one-dose screen, 48 h (100 = growth as untreated, 0 = no growth, -100 = all killed). The note with it: 10 µM unless noted.
For `CC(=O)Nc1ccc(C(=O)Nc2cc(-c3ccccc3)ccc2N)cc1`, the growth is 85.7%.
Still for that read-out and setting: next, `CN1CCN(c2cc(F)c(NC3=C(Cl)C(=O)c4ncccc4C3=O)c(F)c2)CC1`: -8.53% (active); `Clc1nc(Cl)c2ncn(CC3(Cn4cnc5c(Cl)nc(Cl)nc54)COC3)c2n1`: -89.9% (active).
On the same count and under the same terms, under `CC(C)(C)CC(C)(C)Nc1c(-c2ccc(C(F)(F)F)cc2)nc2cnccn12` stands 73.8%; under `CCC(C)N(CCNc1cc(OC)cc2cccnc12)CCC(C)C` (stereo unspecified), 76.6%; under `Cn1c(COC(=O)NCCc2ccccn2)nc2c(N3CCOCC3)nc(Cl)nc21`, -42.2% (active).
On the same count and under the same terms, under `BrC(Br)(Br)c1cnc2ccccc2n1` stands 31.7%.
`Clc1ccc(N2N=C(c3cccc(Nc4ccncc4)c3)CC2c2ccc3c(c2)OCO3)cc1` (stereo unspecified): the growth is -21.1% (active).
The same measure, in the same setting: under `COc1cc(CNC(=O)CCCCC[P+](c2ccccc2)(c2ccccc2)c2ccccc2)c(OC)c2c1OCO2` stands 99.8%.
Still for that read-out and setting: under `CC[C@@]12C=CCN3CC[C@]4(c5cc(NC(=O)COc6cc(OCC(=O)Nc7cc8c(cc7OC)N(C)[C@H]7[C@@](O)(C(=O)OC)[C@H](OC(C)=O)[C@]9(CC)C=CCN%10CC[C@]87[C@@H]%109)cc7oc(-c8ccccc8)cc(=O)c67)c(OC)cc5N(C)[C@@H]4[C@](O)(C(=O)OC)[C@H]1OC(C)=O)[C@H]32` stands 34.7%; under `O=C1Nc2c(ccc(Cl)c2Cl)/C1=C/c1ccc(O)cc1`, 90.8%.
`COc1ccc(/C=C(/c2ccccc2)[N+](=O)[O-])cc1`: the growth is -35% (active).
The same measure, in the same setting: next, `COc1ccccc1/C=C1\Oc2cc(OCCCN3CCCC3)ccc2C1=O`: 77.7%; `COc1ccc(/C=C\c2nc3ccccc3s2)cc1OP(=O)(O)O`: 30%; `COc1ccc(-c2c[nH]c(C(=O)O)c2-c2cc(OC)c3c(c2OC)OCO3)cc1`: 103%.
On the same count and under the same terms, next, `COc1ccc(C(=O)c2cc3c(N)c(C(=O)Nc4cccc(Cl)c4C)sc3nc2C)cc1`: 15.9%.
Still for that read-out and setting: under `O=C(/C=C\c1ccc(OCCCCCC[P+](c2ccccc2)(c2ccccc2)c2ccccc2)cc1)c1ccc2c(c1)OCCO2` stands 22%; under `Cc1cccc(Oc2ccc(Nc3ncnc4ccc(NC(=O)CNCCO)cc34)cc2Cl)c1`, 62.6%.
In the case of `O=C(CSc1nc2sc3c(c2c(=O)n1Cc1ccccc1)CCCC3)N1CCN(c2ccccc2)CC1`, the growth was 94.8%.
The same measure, in the same setting: under `Cc1cccc(Oc2ccc(Nc3ncnc4ccc(NC(=O)CN(C)C)cc34)cc2Cl)c1` stands -40.9% (active).
Regarding `O=C1/C(=C/c2ccc(O)cc2)COc2ccc(-c3ccccc3)cc21`, the growth is 48.1%.
Take `COc1ccc(C(=O)c2cc3c(N)c(C(=O)Nc4cccc(OC)c4)sc3nc2C)cc1`: the growth was 16%.
In the case of `NS(=O)(=O)c1cccc(NC(=O)C(=O)C2C(=O)Nc3ccccc32)c1` (stereo unspecified), the growth was 99.8%.

In a further test the test system is HT29 colon. The description is as above. The note with it: 10 µM unless noted.
As to `COc1cccc2cc(-c3cc4ccccc4[nH]3)/c(=N/C(=S)Nc3ccc(C)cc3)oc12`, the growth was 86.3%.
For the compound `CN1C(=O)N(C)C2NC(N/N=C/c3ccccc3)=NC21` (stereo unspecified), the growth is 111%.
As to `COc1cc(-c2cc(=O)oc3cc(O)ccc23)cc(OC)c1OC`, the growth was 95.1%.
`COc1ccccc1/C=N/NC1=NC2C(N1)N(C)C(=O)N2C` (stereo unspecified): the growth was 111%.
Same read-out and setting: under `CCN(CC)CCSCCCNc1c(C)cnc2cc(Cl)ccc12` stands 54.9%; under `COc1cc(Nc2cc(O)c3c(=O)cc(-c4ccccc4)oc3c2)cc(OC)c1`, 3.58% (active).
Still for that read-out and setting: next, `NC(=O)c1ncn(C2OC(CO)C(O)C2O)n1` (stereo unspecified): 73.3%; `C(=N\Nc1ncc(-c2cc3cc4c(cc3o2)OCO4)s1)/c1c[nH]c2ccccc12`: 23.2%; `c1ccc(C2CC(c3cccc(Nc4ccncc4)c3)=NN2c2ccccc2)cc1` (stereo unspecified): 1.62% (active).
Still for that read-out and setting: next, `CC1=NNC(=O)C1CCC(=O)N/N=C(\C)c1ccc2ccccc2c1` (stereo unspecified): 116%; `O=C(N/N=C/c1ccncc1)c1ccccc1Nc1cccc(C(F)(F)F)c1`: 99.3%; `COc1ccc(Nn2c(SCC(=O)Nc3nc(-c4ccc(Cl)cc4)cs3)nc(C)c2C)cc1`: 30.1%.
`COc1c(Cl)cc(Cl)c2ccc(C=C3C(=O)N(C)C(=O)N(C)C3=O)nc12`: the growth is 105%.
The same measure, in the same setting: next, `Cc1cccc(C)c1-c1cc(Cc2ccc(Cl)cc2)c(=O)[nH]n1`: 105%; `CCN1C(=O)N(CC)C2C1NN=c1s/c(=C3\C(=O)Nc4ccccc43)c(=O)n12` (stereo unspecified): 5.74% (active).
Same read-out and setting: next, `CC(=O)Nc1ccc(C(=O)Nc2cc(-c3ccccc3)ccc2N)cc1`: 50.7%; `CN1CCN(c2cc(F)c(NC3=C(Cl)C(=O)c4ncccc4C3=O)c(F)c2)CC1`: 11.2%; `Clc1nc(Cl)c2ncn(CC3(Cn4cnc5c(Cl)nc(Cl)nc54)COC3)c2n1`: -70.1% (active).
The same measure, in the same setting: under `CC(C)(C)CC(C)(C)Nc1c(-c2ccc(C(F)(F)F)cc2)nc2cnccn12` stands 57.4%; under `CCC(C)N(CCNc1cc(OC)cc2cccnc12)CCC(C)C` (stereo unspecified), 55.6%.
For `Cn1c(COC(=O)NCCc2ccccn2)nc2c(N3CCOCC3)nc(Cl)nc21`, the growth is 0.156% (active).
Consider `BrC(Br)(Br)c1cnc2ccccc2n1`, for which the growth is -65.1% (active).
For `Clc1ccc(N2N=C(c3cccc(Nc4ccncc4)c3)CC2c2ccc3c(c2)OCO3)cc1` (stereo unspecified), the growth is 3.63% (active).
Take `COc1cc(CNC(=O)CCCCC[P+](c2ccccc2)(c2ccccc2)c2ccccc2)c(OC)c2c1OCO2`: the growth is 45.2%.
Turning to `CC[C@@]12C=CCN3CC[C@]4(c5cc(NC(=O)COc6cc(OCC(=O)Nc7cc8c(cc7OC)N(C)[C@H]7[C@@](O)(C(=O)OC)[C@H](OC(C)=O)[C@]9(CC)C=CCN%10CC[C@]87[C@@H]%109)cc7oc(-c8ccccc8)cc(=O)c67)c(OC)cc5N(C)[C@@H]4[C@](O)(C(=O)OC)[C@H]1OC(C)=O)[C@H]32`, the growth was 1.38% (active).
For the compound `O=C1Nc2c(ccc(Cl)c2Cl)/C1=C/c1ccc(O)cc1`, the growth was 94.7%.
Still for that read-out and setting: under `COc1ccc(/C=C(/c2ccccc2)[N+](=O)[O-])cc1` stands -26.7% (active); under `COc1ccccc1/C=C1\Oc2cc(OCCCN3CCCC3)ccc2C1=O`, 16.4%; under `COc1ccc(/C=C\c2nc3ccccc3s2)cc1OP(=O)(O)O`, 104%.
Regarding `COc1ccc(-c2c[nH]c(C(=O)O)c2-c2cc(OC)c3c(c2OC)OCO3)cc1`, the growth is 110%.
Same read-out and setting: under `COc1ccc(C(=O)c2cc3c(N)c(C(=O)Nc4cccc(Cl)c4C)sc3nc2C)cc1` stands 6.48% (active); under `O=C(/C=C\c1ccc(OCCCCCC[P+](c2ccccc2)(c2ccccc2)c2ccccc2)cc1)c1ccc2c(c1)OCCO2`, -17.5% (active); under `Cc1cccc(Oc2ccc(Nc3ncnc4ccc(NC(=O)CNCCO)cc34)cc2Cl)c1`, 38.4%.
Same read-out and setting: under `O=C(CSc1nc2sc3c(c2c(=O)n1Cc1ccccc1)CCCC3)N1CCN(c2ccccc2)CC1` stands 90.2%; under `Cc1cccc(Oc2ccc(Nc3ncnc4ccc(NC(=O)CN(C)C)cc34)cc2Cl)c1`, 3.23% (active); under `O=C1/C(=C/c2ccc(O)cc2)COc2ccc(-c3ccccc3)cc21`, 27.1%.
Still for that read-out and setting: under `COc1ccc(C(=O)c2cc3c(N)c(C(=O)Nc4cccc(OC)c4)sc3nc2C)cc1` stands 1.18% (active).
For `NS(=O)(=O)c1cccc(NC(=O)C(=O)C2C(=O)Nc3ccccc32)c1` (stereo unspecified), the growth was 102%.
